Results: PubChem BioAssay (NCATS)
Results filed as inconclusive are left out. Entries that show only a call come without a potency. Calls of active or inactive are those of the source. Unless noted, calls come from the whole dose curve; as a rule, active = well fitted curve in the direction sought with a large enough effect; inconclusive = small, poorly fitted or top-dose-only effect, or another doubt; inactive = no such curve, though single readings can be large; an effect the other way counts as inactive or inconclusive.

Key:
[1] = MultiTox-Fluor Cytotoxicity Assay - LYMP1-001 - Live Cells (AID 947); conditions: LYMP1-001 lymphoblastoid cells, live-cell protease fluorescence viability; series mostly up to 92.2 µM
[2] = biological target: Pyruvate kinase (Leishmania mexicana) (UniProt Q27686); test: qHTS Validation Assay for Activators of Leishmania Mexicana Pyruvate Kinase (AID 959); conditions: purified L. mexicana pyruvate kinase, enzyme activity
Sequence of Pyruvate kinase (Leishmania mexicana) (Q27686 2-499 E452W): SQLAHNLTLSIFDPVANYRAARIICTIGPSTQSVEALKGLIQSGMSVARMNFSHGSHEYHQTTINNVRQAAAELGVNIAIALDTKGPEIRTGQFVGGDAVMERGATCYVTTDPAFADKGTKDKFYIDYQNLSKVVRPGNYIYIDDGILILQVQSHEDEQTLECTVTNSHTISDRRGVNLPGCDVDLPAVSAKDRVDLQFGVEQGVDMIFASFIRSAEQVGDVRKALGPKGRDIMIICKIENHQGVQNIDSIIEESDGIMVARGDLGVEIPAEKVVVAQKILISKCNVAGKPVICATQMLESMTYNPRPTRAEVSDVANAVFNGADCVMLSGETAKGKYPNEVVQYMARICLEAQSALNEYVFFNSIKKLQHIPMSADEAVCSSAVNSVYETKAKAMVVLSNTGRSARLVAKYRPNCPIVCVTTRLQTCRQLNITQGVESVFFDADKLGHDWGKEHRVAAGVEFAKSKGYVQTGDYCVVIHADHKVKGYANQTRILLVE
Summary of the method: (§1)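 An endpoint luciferase assay: 0.2 nM LmPYK E451W turns over 0.5 mM PEP with 0.1 mM ADP for 1 h at room temperature, pH 7.2, before PKLight addition. Values are normalized to DMSO-only wells.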

[3] = qHTS Assay for Identification of Small Molecule Agonists for Thrombopoietin (TPO) Signaling Pathway (AID 917); conditions: TPO signaling pathway reporter cells, agonist qHTS; series mostly up to 38.5 µM
Summary of the method: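 IL-3-dependent murine pro-B Ba/F3 cells, stably transfected with human TPO receptor and GpIIb-promoter luciferase, are incubated 24 hrs at 37 C with test compound and 26 pM TPO; luciferase signal is read after 10 min at room temperature.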

[4] = biological target: Pyruvate kinase (Leishmania mexicana) (UniProt Q27686); test: qHTS Validation Assay for Inhibitors of Leishmania Mexicana Pyruvate Kinase (AID 945); conditions: purified L. mexicana pyruvate kinase, enzyme activity, E451W mutant enzyme; series mostly up to 57.5 µM
Summary of the method: as §1

[5] = biological target: Pyruvate kinase PKM (Homo sapiens) (UniProt P14618); test: qHTS Assay for Activators of Human Muscle Pyruvate Kinase (AID 954; active = well fitted curve in the direction sought with a large enough effect, not every such curve was filed as active); conditions: purified human muscle pyruvate kinase, luciferase-coupled luminescence, 1 h; series mostly up to 57.5 µM
Sequence of Pyruvate kinase PKM (Homo sapiens) (P14618 whole entry, looked up): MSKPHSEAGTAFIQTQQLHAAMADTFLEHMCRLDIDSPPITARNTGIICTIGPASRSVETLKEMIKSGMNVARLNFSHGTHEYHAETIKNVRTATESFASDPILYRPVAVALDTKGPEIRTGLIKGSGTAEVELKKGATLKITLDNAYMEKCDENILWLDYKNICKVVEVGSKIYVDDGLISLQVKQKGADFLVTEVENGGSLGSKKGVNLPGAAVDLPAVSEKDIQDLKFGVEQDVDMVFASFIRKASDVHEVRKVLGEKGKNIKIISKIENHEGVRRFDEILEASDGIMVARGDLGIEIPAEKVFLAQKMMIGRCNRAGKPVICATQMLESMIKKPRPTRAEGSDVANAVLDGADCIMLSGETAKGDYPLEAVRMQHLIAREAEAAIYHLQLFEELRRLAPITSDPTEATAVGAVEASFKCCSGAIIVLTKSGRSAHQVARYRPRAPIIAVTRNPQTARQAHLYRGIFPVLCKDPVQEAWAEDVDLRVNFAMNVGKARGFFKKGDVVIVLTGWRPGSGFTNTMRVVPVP
Summary of the method: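 Purified human PKM2 (0.1 nM) with 0.5 mM PEP (Km) and 0.1 mM ADP in 50 mM imidazole pH 7.2, KCl, MgCl2, 1 h at room temperature; ATP formed read by coupled luciferase luminescence. Normalized to no-enzyme/110 uM thiadiazolimine inhibition; 0.3 nM enzyme column for activation.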

[6] = biological target: Alpha-galactosidase (Coffea arabica) (UniProt Q42656); test: Counterscreen for Glucocerebrosidase Inhibitors: qHTS Assay for Coffee Bean alpha-Galactosidase at pH 4.5 (AID 957); conditions: purified coffee bean alpha-galactosidase, fluorogenic substrate; series mostly up to 76.9 µM
Sequence of Alpha-galactosidase (Coffea arabica) (Q42656 whole entry, looked up): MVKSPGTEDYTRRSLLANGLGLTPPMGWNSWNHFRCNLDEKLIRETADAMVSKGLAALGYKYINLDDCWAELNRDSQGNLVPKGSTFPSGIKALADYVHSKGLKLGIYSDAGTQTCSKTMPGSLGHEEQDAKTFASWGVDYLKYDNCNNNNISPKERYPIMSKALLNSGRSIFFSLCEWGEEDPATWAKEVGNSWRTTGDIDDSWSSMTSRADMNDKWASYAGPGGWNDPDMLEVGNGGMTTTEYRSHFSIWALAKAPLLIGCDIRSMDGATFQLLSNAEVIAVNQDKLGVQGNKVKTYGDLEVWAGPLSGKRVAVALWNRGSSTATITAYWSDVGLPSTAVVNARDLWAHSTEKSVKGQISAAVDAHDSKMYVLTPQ
Summary of the method: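 Green coffee bean enzyme (2 nM final) was incubated with compounds (0.7 nM to 77 uM) and 4-methylumbelliferyl alpha-D-galactopyranoside (80 uM final) in 50 mM citric acid, 0.005% Tween-20, pH 4.5, 20 min at room temperature; AC50 from Hill fits.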

[7] = Cell Viability - LYMP2-001 (AID 921); conditions: LYMP2-001 lymphoblastoid cell viability; series mostly up to 92.2 µM;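 note: cells exposed to compound for 24 h at 37 °C; nearly all actives have a fitted effect of over 70% in size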; note: potency is the fitted concentration of half-maximal effect
Summary of the method: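 A lymphoblastoid cell line of human origin was treated with library compounds across a concentration series for 24 hours, and viable cell number was estimated from ATP-driven luciferase light output. Hill modeling gave AC50.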

[8] = MultiTox-Fluor Cytotoxicity Assay - LYMP1-001 - Dead Cells (AID 946); conditions: LYMP1-001 lymphoblastoid cells, dead-cell protease fluorescence; series mostly up to 92.2 µM; note: potency is the fitted concentration of half-maximal effect
Summary of the method: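 LYMP1-001 lymphoblastoid cells (2500/well) treated 16 h at 37 C. Dead-cell protease cleavage of bis-AAF-R110 read at Ex/Em 485/520. Normalized to DMSO and 15 uM tetraoctylammonium bromide; AC50 from Hill fits.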

[9] = Cell Viability - LYMP1-002 - Assay at 16 hr (AID 948); conditions: LYMP1-002 lymphoblastoid cell viability; series mostly up to 92.2 µM
Summary of the method: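 In this qHTS, lymphoblastoid LYMP1-002 cells (human) receive compounds for 16 hr at 37 C. Viability is taken from CellTiter-Glo ATP luminescence, and AC50 derives from standard Hill fits.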

[10] = MultiTox-Fluor Cytotoxicity Assay - LYMP1-002 - Live Cells (AID 955); conditions: LYMP1-002 lymphoblastoid live-cell protease fluorescence viability; series mostly up to 46.1 µM; note: potency is the fitted concentration of half-maximal effect
Summary of the method: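 Human lymphoblastoid LYMP1-002 cells, 2500/well in complete medium, rested 5 hr at 37 C, then exposed to compounds for 16 hr at 37 C. Live-cell protease cleavage of GF-AFC read by fluorescence (Ex/Em 405/510) after 60 min at room temperature; AC50 from Hill fits.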

[11] = MultiTox-Fluor Cytotoxicity Assay - LYMP1-002 - Dead Cells (AID 960); conditions: LYMP1-002 lymphoblastoid cells, dead-cell protease fluorescence; series mostly up to 46.1 µM; note: nearly all actives have a fitted effect of over 60% in size; note: potency is the fitted concentration of half-maximal effect
Summary of the method: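 Human lymphoblastoid cells (LYMP1-002), 2500/well in complete medium, were exposed to compounds for 16 hr at 37 C. Dead-cell protease activity was read as bis-AAF-R110 fluorescence (Ex/Em 485/520), normalized to DMSO and 15 uM tetraoctylammonium bromide; AC50 from Hill fits.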

[12] = MultiTox-Fluor Cytotoxicity Assay - LYMP1-003 - Dead Cells (AID 961); conditions: LYMP1-003 lymphoblastoid cells, dead-cell protease fluorescence; series mostly up to 92.2 µM; note: nearly all actives have a fitted effect of over 70% in size; note: potency is the fitted concentration of half-maximal effect
Summary of the method: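 LYMP1-003 human lymphoblastoid cells (2500/well) exposed to compound 16 h at 37 C in complete medium; dead-cell protease read with bis-AAF-R110 fluorescence (Ex/Em 485/520) after 60 min at room temperature. Normalized to DMSO and 15 uM tetraoctylammonium bromide; AC50 from Hill fit.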

[13] = MultiTox-Fluor Cytotoxicity Assay - LYMP1-003 - Live Cells (AID 962); conditions: LYMP1-003 lymphoblastoid cells, MultiTox-Fluor live-cell protease fluorescence; series mostly up to 92.2 µM; note: potency is the fitted concentration of half-maximal effect
Summary of the method: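 LYMP1-003 human lymphoblastoid cells (2500/well) in complete medium were preincubated 5 hr at 37 C, then exposed to compounds for 16 hr at 37 C. Live-cell protease cleavage of GF-AFC read by fluorescence (Ex/Em 405/510); AC50 from Hill fits.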

[14] = biological target: Muscarinic acetylcholine receptor M1 (Rattus norvegicus) (UniProt P08482); test: qHTS Assay for Antagonists of Acetylcholine Muscarinic M1 Receptor: Measurement of IP-One Response (AID 944); conditions: CHO-M1 cells, IP-One HTRF, antagonist mode; series mostly up to 46.1 µM; note: nearly all actives have a fitted effect of over 75% in size; note: potency is the fitted concentration of half-maximal effect
Sequence of Muscarinic acetylcholine receptor M1 (Rattus norvegicus) (P08482 whole entry, looked up): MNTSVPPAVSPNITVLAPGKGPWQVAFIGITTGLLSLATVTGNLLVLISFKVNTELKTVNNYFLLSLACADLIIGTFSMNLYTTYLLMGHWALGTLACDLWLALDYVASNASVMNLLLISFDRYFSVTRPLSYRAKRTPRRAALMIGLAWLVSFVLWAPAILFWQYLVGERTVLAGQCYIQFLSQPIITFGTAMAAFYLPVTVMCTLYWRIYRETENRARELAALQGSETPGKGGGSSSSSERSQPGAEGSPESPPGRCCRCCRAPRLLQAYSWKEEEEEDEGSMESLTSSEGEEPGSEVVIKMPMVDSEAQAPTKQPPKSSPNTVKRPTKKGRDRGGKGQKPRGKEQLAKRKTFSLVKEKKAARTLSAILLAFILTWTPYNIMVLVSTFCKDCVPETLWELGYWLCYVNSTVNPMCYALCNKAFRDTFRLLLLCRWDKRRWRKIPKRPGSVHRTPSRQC
Summary of the method: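 CHO cells expressing rat M1 receptor, recovered overnight, were pre-incubated 10 min with compound, then stimulated 30 min with carbachol at EC80 (200 nM) in LiCl-containing buffer, pH 7.4. IP1 accumulation was read by HTRF (620/665 nm).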

[15] = qHTS Assay for Identification of Small Molecule Antagonists for Thrombopoietin (TPO) Signaling Pathway (AID 918); conditions: TPO-dependent cell signaling reporter, antagonist mode; note: potency is the fitted concentration of half-maximal effect; nearly all actives have a fitted effect of over 60% in size
Summary of the method: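 Murine Ba/F3 cells stably expressing human TPO receptor and a Glycoprotein IIb promoter–luciferase reporter were IL-3-starved overnight, treated with compounds plus TPO (26 pM final, its EC50) for 24 hrs at 37 C, then read by luminescence.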

[16] = biological target: Muscarinic acetylcholine receptor M1 (Rattus norvegicus) (UniProt P08482); test: qHTS Assay for Antagonists of Acetylcholine Muscarinic M1 Receptor: Kinetic Measurement of Intracellular Calcium Response (AID 943); conditions: M1-expressing cells, kinetic intracellular calcium fluorescence; series mostly up to 35.3 µM; note: nearly all actives have a fitted effect of over 75% in size; note: potency is the fitted concentration of half-maximal effect
Summary of the method: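 CHO cells stably expressing rat M1 were loaded with no-wash Fluo-4 dye for 1 h at 37C, pre-incubated 10 min with compound, then challenged with EC80 carbachol (100 nM final); kinetic calcium read 4 min, peak/basal ratio.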

## NCC(O)c1ccc(O)cc1 (stereo unspecified)
[1]
  outcome: inactive

## CN1C[C@H](CNC(=O)OCc2ccccc2)C[C@@H]2c3cccc4c3c(cn4C)C[C@H]21
[2]
  Potency: 12.6 µM (active)

## CC(=O)[C@H]1CC[C@H]2[C@@H]3CC[C@H]4C[C@H](O)CC[C@]4(C)[C@H]3C(=O)C[C@]12C
[3]
  outcome: inactive
[4]
  outcome: inactive
[5]
  outcome: inactive
[6]
  outcome: inactive

## Cc1ccccc1N1C(=O)c2cc(S(N)(=O)=O)c(Cl)cc2NC1C (stereo unspecified)
[6]
  outcome: inactive

## Oc1ccc(Cl)cc1Cc1ccccc1
[7]
  Potency: inactive
[8]
  Potency: inactive
[1]
  outcome: inactive
[9]
  outcome: inactive
[10]
  Potency: inactive
[11]
  Potency: inactive
[12]
  Potency: inactive
[13]
  Potency: inactive

## NCC1(CC(=O)O)CCCCC1
[3]
  outcome: inactive
[4]
  outcome: inactive
[5]
  outcome: inactive
[6]
  outcome: inactive

## OCCOc1ccccc1
[7]
  Potency: inactive
[8]
  Potency: inactive
[1]
  outcome: inactive
[9]
  outcome: inactive
[10]
  Potency: inactive
[11]
  Potency: inactive
[12]
  Potency: inactive
[13]
  Potency: inactive

## Cc1nc2n(c(=O)c1CCN1CCC(c3noc4cc(F)ccc34)CC1)CCCC2
[14]
  Potency: 12.6 µM (active)
[6]
  outcome: inactive

## CN(C)CCC=C1c2ccccc2C=Cc2ccccc21
[6]
  outcome: inactive

## CC(=O)N[C@@H](CS)C(=O)O
[6]
  outcome: inactive

## Fc1ccc(C(OCCN2CCN(CCCc3ccccc3)CC2)c2ccc(F)cc2)cc1
[15]
  Potency: 10 µM (active)
[16]
  Potency: 1.58 µM (active)
[14]
  Potency: 7.94 µM (active)
[4]
  outcome: inactive
[5]
  outcome: inactive
[6]
  outcome: inactive

## CCCC(CCC)C(=O)O
[6]
  outcome: inactive

## CN/C(=C\[N+](=O)[O-])NCCSCc1ccc(CN(C)C)o1
[6]
  outcome: inactive

## CN1CCN(CCCN2c3ccccc3Sc3ccc(C(F)(F)F)cc32)CC1
[6]
  outcome: inactive

## C[C@]12C/C(=C/O)C(=O)C[C@@H]1CC[C@@H]1[C@@H]2CC[C@@]2(C)[C@H]1CC[C@]2(C)O
[8]
  Potency: 50.1 µM (active)
[9]
  outcome: inactive
[13]
  Potency: inactive

## Cc1cn([C@H]2C=C[C@@H](CO)O2)c(=O)[nH]c1=O
[6]
  outcome: inactive

## CC[N+](CC)(CC)CC
[6]
  outcome: inactive

## CC(C)OC(=O)C(C)(C)Oc1ccc(C(=O)c2ccc(Cl)cc2)cc1
[6]
  outcome: inactive

## CCCNC(=O)NS(=O)(=O)c1ccc(Cl)cc1
[6]
  outcome: inactive

## CN1CCN(C2=Nc3ccccc3Oc3ccc(Cl)cc32)CC1
[6]
  outcome: inactive

## O=C1c2c(O)ccc(O)c2C(=O)c2c(NCCNCCO)ccc(NCCNCCO)c21
[6]
  outcome: inactive

## CC(=O)Oc1ccccc1C(=O)Nc1ncc([N+](=O)[O-])s1
[8]
  Potency: 39.8 µM (active)
[10]
  Potency: 25.1 µM (active)
[11]
  Potency: 25.1 µM (active)
[12]
  Potency: 39.8 µM (active)
[13]
  Potency: 39.8 µM (active)

## CN(C)C(=O)C(CCN1CCC(O)(c2ccc(Cl)cc2)CC1)(c1ccccc1)c1ccccc1
[6]
  outcome: inactive

## CNCC(O)c1ccc(O)cc1 (stereo unspecified)
[7]
  Potency: inactive
[14]
  Potency: inactive
[4]
  outcome: inactive
[8]
  Potency: inactive
[1]
  outcome: inactive
[9]
  outcome: inactive
[5]
  outcome: inactive
[10]
  Potency: inactive
[6]
  outcome: inactive
[12]
  Potency: inactive
[13]
  Potency: inactive

## CCOC(=O)c1ncn2c1CN(C)C(=O)c1cc(F)ccc1-2
[6]
  outcome: inactive

## CCOP(=S)(OCC)Oc1cc(C)nc(C(C)C)n1
[7]
  Potency: inactive
[8]
  Potency: inactive
[1]
  outcome: inactive
[9]
  outcome: inactive
[10]
  Potency: inactive
[11]
  Potency: inactive
[12]
  Potency: inactive
[13]
  Potency: inactive

## Cc1ccc(S(=O)(=O)NC(=O)NN2CCCCCC2)cc1
[6]
  outcome: inactive

## N[C@@H](Cc1ccc(N(CCCl)CCCl)cc1)C(=O)O
[7]
  Potency: 39.8 µM (active)
[1]
  outcome: inactive
[9]
  outcome: inactive
[10]
  Potency: inactive
[11]
  Potency: inactive
[12]
  Potency: inactive
[13]
  Potency: inactive

## N#CC(C#N)=Cc1ccc(O)c(O)c1
[4]
  outcome: inactive
[5]
  outcome: inactive
[6]
  outcome: inactive

## Oc1ccccc1-c1ccccc1
[7]
  Potency: inactive
[8]
  Potency: inactive
[1]
  outcome: inactive
[9]
  outcome: inactive
[10]
  Potency: inactive
[11]
  Potency: inactive
[12]
  Potency: inactive
[13]
  Potency: inactive

## CC(C)NCC(O)COc1cccc2[nH]ccc12 (stereo unspecified)
[6]
  outcome: inactive

## NS(=O)(=O)c1cc2c(cc1Cl)NC=NS2(=O)=O
[6]
  outcome: inactive

## Nc1ncn([C@@H]2O[C@H](CO)[C@@H](O)[C@H]2O)c(=O)n1
[6]
  outcome: inactive

## CCn1cc(C(=O)O)c(=O)c2ccc(C)nc21
[3]
  outcome: inactive
[16]
  Potency: inactive
[14]
  Potency: inactive
[4]
  outcome: inactive
[5]
  outcome: inactive
[6]
  outcome: inactive

## Cc1[nH]c(=O)c(C#N)cc1-c1ccncc1
[6]
  outcome: inactive

## Clc1cccc(N2CCNCC2)c1
[3]
  outcome: inactive
[4]
  outcome: inactive
[5]
  outcome: inactive
[6]
  outcome: inactive

## c1ccc2c(c1)Nc1ccccc1S2
[7]
  Potency: inactive
[8]
  Potency: inactive
[1]
  outcome: inactive
[9]
  outcome: inactive
[10]
  Potency: inactive
[11]
  Potency: inactive
[12]
  Potency: inactive
[13]
  Potency: inactive
